The results in this text go back to PubChem BioAssay AID1942 (Johns Hopkins Ion Channel Center, 2009).

The structures appear in SMILES notation. Out of some 2,400 compounds screened, about 580 (24%) were called active. A selection follows. A number with no mark means an inactive call.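 The calls were made as follows: active = activity change at or above the mean plus 3 SD of buffer wells without dofetilide, per plate; inactive = the rest.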

For this experiment, the target named is Potassium voltage-gated channel subfamily KQT member 2 (Rattus norvegicus) (UniProt O88943). Kind of experiment: rat KCNQ2 channel activation by compounds alone, confirmation, counter-screen for hERG block protector project, cell-based, CHO, FluxOR thallium flux (AID 1942).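 Also: normalized value minus buffer-control mean plus three SD of buffer wells.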 The settings on record: CHO-KCNQ2 cells, FluxOR thallium flux fluorescence; at 10 µM; active compounds read high. A general note: A counterscreen serves to expose hits that act by an unwanted route or on another target.
Sequence of Potassium voltage-gated channel subfamily KQT member 2 (Rattus norvegicus) (O88943 whole entry, looked up): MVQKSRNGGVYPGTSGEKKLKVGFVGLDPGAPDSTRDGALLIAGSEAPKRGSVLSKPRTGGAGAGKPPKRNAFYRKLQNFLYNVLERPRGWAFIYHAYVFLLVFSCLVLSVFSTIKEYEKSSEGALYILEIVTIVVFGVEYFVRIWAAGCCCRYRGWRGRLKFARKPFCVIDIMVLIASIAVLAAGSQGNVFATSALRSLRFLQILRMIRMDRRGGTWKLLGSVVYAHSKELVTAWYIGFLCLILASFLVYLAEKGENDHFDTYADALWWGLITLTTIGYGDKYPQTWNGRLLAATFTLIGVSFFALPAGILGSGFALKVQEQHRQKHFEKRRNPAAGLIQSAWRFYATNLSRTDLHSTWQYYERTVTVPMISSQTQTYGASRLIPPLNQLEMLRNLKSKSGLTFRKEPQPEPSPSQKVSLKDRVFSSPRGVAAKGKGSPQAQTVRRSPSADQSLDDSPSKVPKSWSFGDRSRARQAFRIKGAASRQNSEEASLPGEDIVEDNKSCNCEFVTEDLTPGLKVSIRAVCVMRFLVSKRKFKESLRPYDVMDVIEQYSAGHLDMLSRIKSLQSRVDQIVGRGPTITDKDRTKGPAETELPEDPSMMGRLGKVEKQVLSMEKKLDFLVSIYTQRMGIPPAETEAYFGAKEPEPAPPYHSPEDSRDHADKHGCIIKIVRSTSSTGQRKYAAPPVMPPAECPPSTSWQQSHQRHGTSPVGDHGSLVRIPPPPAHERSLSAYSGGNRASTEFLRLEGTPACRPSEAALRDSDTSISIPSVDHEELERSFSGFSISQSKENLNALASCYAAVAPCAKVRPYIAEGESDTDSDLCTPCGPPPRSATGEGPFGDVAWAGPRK
As for `CCN(CC)CCCNC(=O)c1cn(-c2cccc(OC)c2)c(=O)c2ccccc12`, the activity change, less the hit threshold was -18.5%.
The figure for `O=C(NC(=S)NCCc1ccccc1)c1cccc(Cl)c1` is -22.4%; for `O=C(NC(=S)Nc1cccc(Cl)c1)c1cncc(Br)c1` it is -16.1%; for `O=C(O)CSc1nc2ccccc2nc1Cc1ccccc1F` it is 1.3% (active).
In the case of `O=C(NC(=S)N1CCN(C/C=C/c2ccccc2)CC1)c1ccc(Cl)nc1` it was 7.4% (active).
In the case of `CCOC(=O)Cn1cc(C=O)c2ccccc21` it was -12.9%; in that of `COc1ccc(NC(=O)N2CCN(c3ccc([N+](=O)[O-])cc3)CC2)cc1OC`, -23.2%; in that of `Cn1c(=O)c2sccc2n(Cc2cccc(Br)c2)c1=O`, -20.7%.
Regarding `CCOc1ccc2nc(/N=C/c3c(C)[nH]n(-c4ccccc4)c3=O)sc2c1`, the activity change, less the hit threshold was 109% (active).
In the case of `Cc1ccc(/C=N/N2C(=O)c3ccccc3NC2c2ccc(C)cc2)cc1` (stereo unspecified), the activity change, less the hit threshold was -15.6%.
In the case of `CC(C)c1cccc(C(C)C)c1NC(=O)COC(=O)[C@H](C)NC(N)=O` it was -17.5%; in that of `Cc1cccc(/C=N/Nc2ccc3ccccc3n2)c1`, -14.1%.
In the case of `CCCCOC(=O)c1ccc(NC(=S)NC(=O)c2c(Cl)cnn2C)cc1` it was -10%.
In the case of `Cc1ccc(CN2CCN(/N=C/c3ccc(O)c(O)c3)CC2)cc1` it was -3.7%; in that of `Cc1ccc(N=Cc2cc(Cl)cc(Cl)c2O)nc1`, 22.5% (active).
As for `CC1CCCC(NC(=S)NC(=O)c2cncc(Br)c2)C1C` (stereo unspecified), the activity change, less the hit threshold is -12%.
In the case of `CC(=O)N1C(=O)/C(=C2\SC(=S)N(NC(=O)c3ccc(O)cc3)C2=O)c2ccccc21` it was -12.5%.
The figure for `O=C1CN(C(=O)COc2ccccc2F)c2ccccc2N1` is -18.7%.
In the case of `Cc1cc(=O)oc(C)c1C(=O)NCCC(C)C` it was -6.2%; in that of `O=c1c2ccc(Cl)cc2[nH]c(=S)n1CCC1=CCCCC1`, 9.4% (active).
Regarding `C/C(=C\C(=O)c1ccncc1)Nc1ccccc1O`, the activity change, less the hit threshold was -11.7%.
In the case of `COc1cc(C2C(C#N)=C(N)Oc3c2ccc2ccccc32)ccc1OCC(=O)Nc1ccc(C)cc1` (stereo unspecified) it was -15.1%.
The figure for `COc1ccccc1NC(=O)C1CCCN1C(=O)Nc1ccc(F)cc1` (stereo unspecified) is -19.8%; for `Fc1cccc2sc(Nc3nc4c(F)cccc4s3)nc12` it is 0.7% (active).
The figure for `O=C(O)Cc1ccc(NC(=O)C2CC=CCC2C(=O)O)cc1` (stereo unspecified) is -17.7%; for `O=C(Nc1cccc(Br)c1)C1CCCC1` it is -12.2%; for `CC(=O)n1nc(-c2ccncc2)nc1SCC(=O)Nc1cccc(Cl)c1` it is -21.7%.
For the molecule `CCn1c(O)c(N=NC(=O)CNC(=O)c2ccccc2F)c2ccccc21`, the activity change, less the hit threshold was -8.6%.
As to `N#Cc1c2n(c3c(=O)n(Cc4ccc(Cl)cc4)cnc13)CCCC2`, the activity change, less the hit threshold is -19.7%.
The figure for `COc1ccc(C(=O)Nc2ccccc2C(=O)O)cc1Cl` is -8.6%; for `CC1=CC(=O)C(C(C)C)=CC1=NC(=O)c1ccc(C)cc1` it is -15.5%.
The figure for `Cc1ccc(-c2nc3ccccc3c(=O)n2O)cc1` is 6.3% (active).
In the case of `CN(CCc1ccccn1)C(=O)CCC1CCCN(C(=O)c2ccsc2)C1` (stereo unspecified) it was -13.1%; in that of `Cc1nc2c(C(=O)NCCc3ccccc3)c[nH]n2c(=O)c1Cl`, -7.3%.
For the molecule `O=c1c2ccccc2[nH]c(=S)n1CCc1ccccc1`, the activity change, less the hit threshold was 10.3% (active).
On to `CCCSC(=S)c1c(C)[nH]n(-c2ccccc2)c1=O`, for which the activity change, less the hit threshold is 49.7% (active).
Consider `N#Cc1ccc(-c2ccc(OCC(=O)Nc3cccnc3)cc2)cc1`, for which the activity change, less the hit threshold is -9.1%.
In the case of `CCN(C(=O)c1cc2c(=O)[nH]c3ccc(C)cc3c2s1)c1ccccc1F` it was -7%.
In the case of `CCC1=NN(C(=O)c2ccc(Cl)cc2)C(O)(c2ccc(C)cc2)C1` (stereo unspecified) it was -12.6%; in that of `c1ccc(-c2csc(Nc3ccc4c(c3)OCCO4)n2)cc1`, -20.3%.
In the case of `CCCCn1nc(NC(=O)COC)c2cc3ccc(C)cc3nc21` it was -8.8%; in that of `CCCOc1ccc(C(=O)N(CC(C)C)c2c(N)n(Cc3ccccc3)c(=O)[nH]c2=O)cc1`, -17.9%; in that of `CNC(=O)c1c(O)c2cccc3c2n(c1=O)CC3`, -22.2%.
Take `COc1cccc(/C=N/Nc2nc3ccccc3[nH]2)c1O`: the activity change, less the hit threshold was -3.2%.
In the case of `COc1ccccc1-n1cnc2sc(C)c(C)c2c1=O`, the activity change, less the hit threshold was -17.7%.
In the case of `C=CCn1c(SCC(=O)Nc2cccc(C)c2)nnc1-c1cnccn1` it was -26.8%; in that of `Cc1cc(C)cc(-n2nnc(C(=O)NCc3ccc4c(c3)OCO4)c2N)c1`, -15.8%; in that of `CN(CC(=O)Nc1ccc(Cl)cc1)C(=O)c1cccc(S(=O)(=O)NCc2ccccc2)c1`, -17.3%.
In the case of `CCNC(=O)C/C(C)=N/NC(=O)C(=O)Nc1ccc(CC)cc1` it was 4.9% (active); in that of `CC(=O)NC(CSC(CC(=O)c1ccco1)c1ccc(C)cc1)C(=O)O` (stereo unspecified), -4.9%; in that of `COc1ccccc1CNC(=O)CCCC(=O)n1ncc2cc(C)ccc21`, -14.9%.
